# Measurements as given in PubChem BioAssay (NCATS).
# Results filed as inconclusive are left out. Values without a mark were called inactive. The source made the active and inactive calls. Unless noted, calls come from the whole dose curve; as a rule, active = well fitted inhibition curve with a large enough effect; inconclusive = small, poorly fitted or top-dose-only effect; inactive = no such curve, though single readings can be large or run the other way.
# Target: Cytochrome P450 2D6 (Homo sapiens) (UniProt P10635)
# Test: qHTS Assay for Inhibitors and Substrates of Cytochrome P450 2D6 (AID 891); note: potency is the fitted concentration of half-maximal effect; nearly all actives have a fitted effect of over 60% in size
# Settings: recombinant CYP2D6, luciferin-ME EGE luminescence; series mostly up to 11.4 µM
# Outline: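 Human CYP2D6 (5 nM) with 30 uM Luciferin-ME EGE (at Km) in 100 mM KPO4, compound preincubated 10 min, then NADPH regeneration system for 60 min at room temperature. Luciferin read by luminescence; normalized to 1.43 uM quinidine.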
# Sequence of Cytochrome P450 2D6 (Homo sapiens) (P10635 whole entry, looked up): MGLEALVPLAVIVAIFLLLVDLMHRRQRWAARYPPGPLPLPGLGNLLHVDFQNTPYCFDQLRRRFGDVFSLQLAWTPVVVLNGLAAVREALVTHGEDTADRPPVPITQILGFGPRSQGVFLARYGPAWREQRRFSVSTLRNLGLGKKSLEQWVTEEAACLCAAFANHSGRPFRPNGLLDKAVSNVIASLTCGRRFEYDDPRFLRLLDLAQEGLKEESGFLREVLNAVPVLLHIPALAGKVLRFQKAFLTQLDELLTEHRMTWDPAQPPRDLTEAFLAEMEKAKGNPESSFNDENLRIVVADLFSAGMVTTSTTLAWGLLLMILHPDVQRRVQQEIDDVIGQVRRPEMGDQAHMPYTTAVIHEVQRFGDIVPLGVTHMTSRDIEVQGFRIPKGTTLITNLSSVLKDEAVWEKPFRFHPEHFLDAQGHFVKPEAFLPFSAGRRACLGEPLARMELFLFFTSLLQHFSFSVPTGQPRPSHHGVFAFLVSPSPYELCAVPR
row,SMILES,Potency
1,CSC1(SC2=NCCN2)SC2(NCCN2)S1,3980 nM (active)
2,Cn1ncc2c(NCCc3ccccc3)nc(Cl)nc21,126 nM (active)
3,C/C(=N/Nc1ccc2ccccc2n1)c1ccccc1O,794 nM (active)
4,CC1=C/C(=C(/c2ccc(O)c(C)c2)c2ccccc2C(=O)O)C=CC1=O,1580 nM (active)

# Target: Cytochrome P450 2C19 (Homo sapiens) (UniProt P33261)
# Test: qHTS Assay for Inhibitors and Substrates of Cytochrome P450 2C19 (AID 899); note: nearly all actives have a fitted effect of over 60% in size; note: potency is the fitted concentration of half-maximal effect
# Settings: recombinant CYP2C19, luciferin-H EGE luminescence; series mostly up to 11.4 µM
# Outline: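 Luminescent read-out of luciferin formed from Luciferin-H EGE (10uM, equal to KM). Enzyme 5nM in 50mM KPO4; compound added, 10 min at 37C, then NADPH regenerating system for 60 min at 37C. Full inhibition defined by 57uM ketoconazole.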
# Sequence of Cytochrome P450 2C19 (Homo sapiens) (P33261 whole entry, looked up): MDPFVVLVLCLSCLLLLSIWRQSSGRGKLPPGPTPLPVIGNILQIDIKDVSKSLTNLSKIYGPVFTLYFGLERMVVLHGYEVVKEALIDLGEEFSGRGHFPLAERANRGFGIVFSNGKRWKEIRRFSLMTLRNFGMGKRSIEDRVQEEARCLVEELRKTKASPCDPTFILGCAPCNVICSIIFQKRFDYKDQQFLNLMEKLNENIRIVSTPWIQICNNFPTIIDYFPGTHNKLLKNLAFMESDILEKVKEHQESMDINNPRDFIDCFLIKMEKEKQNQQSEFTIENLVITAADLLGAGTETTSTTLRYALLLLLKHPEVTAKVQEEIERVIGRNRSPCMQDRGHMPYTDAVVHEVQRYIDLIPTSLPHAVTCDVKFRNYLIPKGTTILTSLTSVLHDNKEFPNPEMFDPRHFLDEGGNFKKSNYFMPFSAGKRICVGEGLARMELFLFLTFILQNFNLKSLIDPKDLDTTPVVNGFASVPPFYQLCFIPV
row,SMILES,Potency
1,CC(C)[C@@H]1OC(=O)C=CC=CC=CC=CC=CC[C@@H](O)[C@H](C)[C@@H](O)C[C@H](O)C[C@H](O)C[C@H](O)C[C@H](O)C[C@H](O)C[C@H](O)C=C[C@@H]1C,inactive
2,Nc1nc(SC/C=C\c2ccccc2)c2[nH]cnc2n1,1580 nM (active)
3,O=C(CC(=O)c1ccncc1)c1ccccc1,398 nM (active)
4,CSC1(SC2=NCCN2)SC2(NCCN2)S1,1580 nM (active)
5,O[C@@H](C1=C/C(=C\c2ccncc2)c2ccccc21)c1ccncc1,158 nM (active)
6,Nc1nc(SCCc2ccccc2)c2[nH]cnc2n1,631 nM (active)
7,Cn1ncc2c(NCCc3ccccc3)nc(Cl)nc21,126 nM (active)
8,Nc1[nH]c(=S)[nH]c(=O)c1N=Nc1c(Br)cc(S(N)(=O)=O)cc1Br,inactive
9,O=C(O)c1ccc(SSc2ccc(C(=O)O)cn2)nc1,2510 nM (active)
10,Cc1ccc(S(=O)(=O)Nc2cc(=O)[nH]c3c2CCC3)cc1,631 nM (active)
11,BrC(c1cccc2ccccc12)c1cccc2ccccc12,1260 nM (active)
12,O=S(=O)(O)c1cc(O)c2c(N=Cc3ccccc3O)cc(S(=O)(=O)O)cc2c1,1580 nM (active)
13,Cc1cc2c(cc1C)NC1=C(N2)O[C@H](c2c[nH]c3ccc(COc4ccccc4)cc23)C1=O,501 nM (active)
14,CC1=C/C(=C(/c2ccc(O)c(C)c2)c2ccccc2C(=O)O)C=CC1=O,3.2 nM (active)
15,Cn1c(=O)c2[nH]c(CCCCc3nc4c([nH]3)c(=O)n(C)c(=S)n4C)nc2n(C)c1=S,inactive

# Tested on: not listed separately
# Test: qHTS Assay for Identification of Small Molecule Agonists for Hypoxia Response Element Signaling Pathway (AID 914; active = well fitted activation curve with a large enough effect in the signal ratio, with a control signal flat, not every such curve was filed as active; the % refers to the signal ratio; note: % of control where 0% means no effect)
# Settings: ME-180 HRE-bla reporter, beta-lactamase ratio, CoCl2, 17 h; activation: stronger effect = higher value
# Outline: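 ME-180 cells carrying an HRE-driven beta-lactamase reporter were treated with compounds in a titration series plus an EC50 level of CoCl2 for 17 h at 37 degrees Celsius; CCF4 readout as the 460nm/530nm ratio gave AC50 values.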
row,SMILES,activation [%]
1,Cc1ccc(S(=O)(=O)Nc2cc(=O)[nH]c3c2CCC3)cc1,2.61
2,Cc1ccc2c(c1)N[C@H](c1ccc(C(=O)O)cc1)c1cccn1-2,-21.9
3,N#C/C(=C\Nc1ccccn1)C(=O)c1ccco1,-12.2
